Experimental data published in PubChem BioAssay (EPA / NIEHS).
Inconclusive results are not listed. Active and inactive are the calls of the source. The calls were made as follows: active = hit-call score of the fitted dose curve at least 0.9, where 1 is the maximum; inconclusive = response in the unintended direction; inactive = score below 0.9.

What follows are compounds tested against human Thyroid Receptor alpha (THRa1), THRA (gene 7067) (UniProt P10827) (assay: ATG_THRa1_TRANS: Attagene TRANS-FACTORIAL HepG2 Assay for human Thyroid Receptor alpha (THRa1) (AID 2283014)).
Experimental: ATG_TRANS is a cell-based, multiplexed-readout assay that uses HepG2, a human liver cell line, with measurements taken at 24 hours after chemical dosing in a 24-well plate.ATG_THRa1_TRANS is one of 30 assay component(s) measured or calculated from the ATG_TRANS assay. It is designed to make measurements of mRNA induction, a form of inducible reporter, as detected with fluorescence intensity signals by Reverse transcription polymerase chain reaction (RT-PCR) and Capillary electrophoresis technology.Data from the assay component ATG_THRa1_TRANS was analyzed into 1 assay endpoint. This assay endpoint, ATG_THRa1_TRANS, was analyzed in the positive analysis fitting direction relative to DMSO as the negative control and baseline of activity. Using a type of inducible reporter, measures of mRNA for gain-of-signal activity can be used to understand the reporter gene at the transcription factor-level as they relate to the gene THRA. Furthermore, this assay endpoint can be referred to as a primary readout, because this assay has produced multiple assay endpoints where this one serves a reporter gene function. To generalize the intended target to other relatable targets, this assay endpoint is annotated to the nuclear receptor intended target family, where the subfamily is non-steroidal.
Human liver HepG2 cells are transiently transfected with multiple reporter transcription units (MRTUs) in 6-well plates using FuGene 6 reagent (Roche; 3 ml FuGene/1 mg DNA). The MRTU constructs are regulated by a cis-regulating element (promoter). […] A major difference between the CIS and TRANS system is that in CIS activities of endogenous TFs are measured, whereas the TRANS assay evaluates changes in activities of exogenous, chimeric NR-Gal4 proteins. […] At the end of 24 hour incubation, total RNA was isolated using TriZol reagent (Invitrogen). The isolated RNA is then reverse-transcribed using oligo(dT) primer and Mo-MLV reverse transcriptase (Invitrogen) with DNAse I (Ambion) treatment for 30 min. The one-tenth of the produced cDNA was amplified by PCR using Taq DNA polymerase (Invitrogen) and two reporter sequence-specific primers. The PCR products were fluorescently labeled by primer extension with 6-arboxyfluorescein (6-FAM) 5'-labeled reporter sequence-specific primer (2 min at 95 C, 20 s at 68 C and 10 min at 72 C) and these products were digested with 5U of HpaI (New England Biolabs) for 2h at 37 C. The fragments were purified using Qiaquick PCR columns (Qiagen), analyzed on an ABI 3130xL genetic analyzer (Applied Biosystems) with peak positions identified by using a set of X-rhodamine (ROX)-labeled MapMarker1000 molecular weight standards (BioVentures). The raw capillary electrophoresis data was processed using Attagraph software (Attagene).

human Thyroid Receptor alpha (THRa1), THRA (gene 7067), sequence (P10827 whole entry, looked up): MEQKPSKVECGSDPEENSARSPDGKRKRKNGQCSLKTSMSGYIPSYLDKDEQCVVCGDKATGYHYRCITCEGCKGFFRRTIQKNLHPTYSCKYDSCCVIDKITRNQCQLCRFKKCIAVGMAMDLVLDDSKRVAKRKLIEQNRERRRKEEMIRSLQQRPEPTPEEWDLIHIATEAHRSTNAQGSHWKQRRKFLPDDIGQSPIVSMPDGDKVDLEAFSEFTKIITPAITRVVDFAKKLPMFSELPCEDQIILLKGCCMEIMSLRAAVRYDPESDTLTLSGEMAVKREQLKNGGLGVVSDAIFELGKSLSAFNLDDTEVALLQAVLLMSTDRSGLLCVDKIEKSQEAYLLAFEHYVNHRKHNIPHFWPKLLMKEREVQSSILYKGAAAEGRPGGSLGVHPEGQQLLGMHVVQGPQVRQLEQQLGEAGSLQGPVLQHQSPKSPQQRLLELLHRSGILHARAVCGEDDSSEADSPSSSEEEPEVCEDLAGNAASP

Compound | outcome
CC(=O)c1ccc(-c2ccccc2)cc1 | inactive
CCNc1nc(Cl)nc(NC(C)(C)C)n1 | inactive
Clc1ccc(Oc2ccccc2)cc1 | inactive
O=C(O)C(F)(F)C(F)(F)C(=O)O | inactive
NC(=O)C(F)(F)C(F)(F)F | inactive
O=C(O)C1C(C(=O)O)C2(Cl)C(Cl)=C(Cl)C1(Cl)C2(Cl)Cl (stereo not given) | inactive
FC(F)(F)C(F)(C(F)(F)F)C(F)(F)C(F)(F)CC1CO1 (stereo not given) | inactive
O=S(=O)(c1ccc(O)cc1)c1ccc(O)cc1 | inactive
CC1(C)CN=C(NN=C(/C=C/c2ccc(C(F)(F)F)cc2)/C=C/c2ccc(C(F)(F)F)cc2)NC1 | inactive
O=[N+]([O-])c1ccc(Cl)c(Cl)c1 | inactive
N#Cc1ccc(O)cc1 | inactive
N#Cc1c(-c2ccc(Cl)cc2)[nH]c(C(F)(F)F)c1Br | inactive
CC(C)(C)OOC(C)(C)C | inactive
OCC(F)(F)OC(F)(F)C(F)(F)OC(F)(F)C(F)(F)OC(F)(F)F | inactive
Cc1c([N+](=O)[O-])cc2c(c1[N+](=O)[O-])C(C)(C)CC2(C)C | inactive
O=C(O)C(Cl)Cl | inactive
CO/N=C(/C(=O)OC)c1ccccc1COc1ccccc1C | inactive
CCOP(=O)(O)C(N)=O | inactive
CCCCc1ccccc1 | inactive
CCOc1ccc(C(C)(C)COCc2cccc(Oc3ccccc3)c2)cc1 | inactive

Compound | outcome
CCOP(=S)(OCC)SCn1nnc2ccccc2c1=O | inactive
ClC1=C(Cl)C2(Cl)C3C(Cl)C(Cl)CC3C1(Cl)C2(Cl)Cl (stereo not given) | inactive
CCOP(=S)(OCC)SCS(=O)(=O)CC | inactive
O=[N+]([O-])c1cc(Cl)ccc1Cl | inactive
c1ccc2c(c1)sc1ccccc12 | inactive
O=P(Oc1ccccc1)(Oc1ccccc1)Oc1ccccc1 | inactive
COP(=O)(O)OC | inactive
Cc1ccc2c(c1N)C(=O)c1ccccc1C2=O | inactive
Cc1cccc(N)c1 | inactive
CCCCC(CC)COC(=O)c1c(Br)c(Br)c(Br)c(Br)c1C(=O)OCC(CC)CCCC (stereo not given) | inactive
CCCCCCCc1ccc(O)cc1 | inactive
Nc1ccc(Cl)cc1 | inactive
c1ccc2c(c1)Nc1ccccc1S2 | inactive
O=C(O)C(F)(F)OC(F)(F)C(F)(F)OC(F)(F)F | inactive
CCOS(=O)(=O)OCC | inactive
Nc1ccc2ccccc2c1 | inactive
CC(C)Nc1ccc(Nc2ccccc2)cc1 | inactive
CCOP(=S)(OCC)SCSc1ccc(Cl)cc1 | inactive
CC(O)C#N (stereo not given) | inactive
CC(C)CBr | inactive
